How the values were obtained:
Experiment in all cases: DAPPL (digital affinity profiling via proximity ligation, sequencing); 10 mM Tris-HCl pH 7.5, 50 mM NaCl, 1 mM DTT, 4% glycerol, room temperature, 30 min; GST-TFs on glutathione beads, 16-mer random dsDNA library, 0.1% formaldehyde crosslink after washing; high values mean tight binding
FLI1 = molecular target: T1, FLI1 (Homo sapiens, UniProt Q01543 1-452); details: protein: recombinant; tags: N-terminal GST; dsDNA, one strand shown
T1 sequence: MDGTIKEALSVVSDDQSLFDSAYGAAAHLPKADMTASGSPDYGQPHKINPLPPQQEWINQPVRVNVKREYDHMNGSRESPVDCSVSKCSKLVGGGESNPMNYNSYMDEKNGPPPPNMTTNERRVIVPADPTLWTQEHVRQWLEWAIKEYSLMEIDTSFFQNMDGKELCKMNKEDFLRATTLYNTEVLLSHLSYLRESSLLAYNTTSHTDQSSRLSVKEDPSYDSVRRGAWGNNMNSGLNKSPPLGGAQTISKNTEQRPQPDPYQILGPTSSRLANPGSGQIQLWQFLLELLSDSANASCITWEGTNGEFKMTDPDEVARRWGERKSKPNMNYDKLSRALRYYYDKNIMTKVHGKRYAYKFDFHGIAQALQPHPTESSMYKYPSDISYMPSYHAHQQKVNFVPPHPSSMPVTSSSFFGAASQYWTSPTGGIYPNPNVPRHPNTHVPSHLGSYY
In short: (§1)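 Human transcription factors carrying a GST fusion were produced in yeast, bound to glutathione beads, tagged with DNA barcodes and pooled together with a tag-only sample. Each pool was held with 200 nmole of a random double-stranded 16-mer DNA library in Tris/NaCl/DTT/glycerol buffer for 30 min at room temperature, then washed, crosslinked in 0.1% formaldehyde, proximity-ligated with BsaI/T4 ligase (1 h, 37 °C), PCR-amplified and sequenced on an Illumina NextSeq500. Binding signal is the read frequency of each hexamer for a given factor divided by its frequency in the tag-only sample.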

ELK1 = molecular target: T2, ELK1 (Homo sapiens, UniProt P19419 1-428); details: protein: recombinant; tags: N-terminal GST; dsDNA, one strand shown
T2 sequence: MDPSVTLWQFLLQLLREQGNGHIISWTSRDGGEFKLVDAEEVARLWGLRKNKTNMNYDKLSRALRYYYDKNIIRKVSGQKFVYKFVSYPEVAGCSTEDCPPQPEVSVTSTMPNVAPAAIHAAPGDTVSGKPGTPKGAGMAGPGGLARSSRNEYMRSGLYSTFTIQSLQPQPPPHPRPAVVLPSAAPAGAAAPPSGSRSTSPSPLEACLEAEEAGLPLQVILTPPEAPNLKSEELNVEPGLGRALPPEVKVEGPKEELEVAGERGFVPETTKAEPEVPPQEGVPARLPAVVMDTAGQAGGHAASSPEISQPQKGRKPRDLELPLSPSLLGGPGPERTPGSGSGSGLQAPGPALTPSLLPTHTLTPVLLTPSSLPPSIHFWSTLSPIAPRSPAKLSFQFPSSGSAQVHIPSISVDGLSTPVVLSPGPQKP
In short: as §1

GABPA = molecular target: T3, GABPA (Homo sapiens, UniProt Q06546 1-454); details: protein: recombinant; tags: N-terminal GST; dsDNA, one strand shown
T3 sequence: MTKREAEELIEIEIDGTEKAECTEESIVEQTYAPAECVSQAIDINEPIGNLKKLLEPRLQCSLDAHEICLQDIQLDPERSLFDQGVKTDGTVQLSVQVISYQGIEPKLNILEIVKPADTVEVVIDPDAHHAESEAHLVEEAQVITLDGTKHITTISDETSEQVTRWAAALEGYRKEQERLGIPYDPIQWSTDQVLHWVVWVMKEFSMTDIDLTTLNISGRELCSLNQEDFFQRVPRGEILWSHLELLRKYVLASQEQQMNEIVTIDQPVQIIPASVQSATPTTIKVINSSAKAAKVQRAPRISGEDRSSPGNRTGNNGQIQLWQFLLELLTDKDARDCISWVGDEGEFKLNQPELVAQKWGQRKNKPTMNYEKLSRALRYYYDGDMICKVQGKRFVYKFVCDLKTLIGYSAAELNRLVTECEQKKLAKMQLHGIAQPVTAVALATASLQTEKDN
In short: as §1

ERG = molecular target: T4, ERG (Homo sapiens, UniProt P11308 1-479); details: protein: recombinant; tags: N-terminal GST; dsDNA, one strand shown
T4 sequence: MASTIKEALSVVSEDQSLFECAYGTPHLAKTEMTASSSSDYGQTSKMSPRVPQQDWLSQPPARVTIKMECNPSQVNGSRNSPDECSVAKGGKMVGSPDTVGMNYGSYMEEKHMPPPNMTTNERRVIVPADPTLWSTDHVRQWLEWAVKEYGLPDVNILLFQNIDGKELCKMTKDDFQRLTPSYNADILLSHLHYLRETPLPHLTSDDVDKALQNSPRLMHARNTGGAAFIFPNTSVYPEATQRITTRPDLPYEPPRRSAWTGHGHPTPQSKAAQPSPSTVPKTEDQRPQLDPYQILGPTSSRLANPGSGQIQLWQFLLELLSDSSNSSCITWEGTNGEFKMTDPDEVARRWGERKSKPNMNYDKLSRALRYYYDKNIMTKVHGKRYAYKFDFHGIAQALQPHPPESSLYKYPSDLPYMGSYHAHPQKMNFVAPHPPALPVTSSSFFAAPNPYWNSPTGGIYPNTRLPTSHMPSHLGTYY
In short: as §1

ELF1 = ELF1 (Homo sapiens, UniProt P32519 1-619); details: protein: recombinant; tags: N-terminal GST; dsDNA, one strand shown
In short: as §1

EHF = molecular target: T5, EHF (Homo sapiens, UniProt Q9NZC4 1-300); details: protein: recombinant; tags: N-terminal GST; dsDNA, one strand shown
T5 sequence: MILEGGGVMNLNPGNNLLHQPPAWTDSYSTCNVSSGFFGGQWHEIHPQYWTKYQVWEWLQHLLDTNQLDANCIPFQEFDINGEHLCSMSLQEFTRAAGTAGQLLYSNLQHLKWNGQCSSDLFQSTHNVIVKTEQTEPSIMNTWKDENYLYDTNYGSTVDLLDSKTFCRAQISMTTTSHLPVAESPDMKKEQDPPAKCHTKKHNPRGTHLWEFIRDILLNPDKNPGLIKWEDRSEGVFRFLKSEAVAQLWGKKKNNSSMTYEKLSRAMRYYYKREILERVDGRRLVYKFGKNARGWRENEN
In short: as §1

SPI1 = SPI1 (Homo sapiens, UniProt P17947 1-270); details: protein: recombinant; tags: N-terminal GST; dsDNA, one strand shown
In short: as §1

SPIB = SPIB (Homo sapiens, UniProt Q01892 1-262); details: protein: recombinant; tags: N-terminal GST; dsDNA, one strand shown
In short: as §1

ELK3 = molecular target: T6, ELK3 (Homo sapiens, UniProt P41970 1-407); details: protein: recombinant; tags: N-terminal GST; dsDNA, one strand shown
T6 sequence: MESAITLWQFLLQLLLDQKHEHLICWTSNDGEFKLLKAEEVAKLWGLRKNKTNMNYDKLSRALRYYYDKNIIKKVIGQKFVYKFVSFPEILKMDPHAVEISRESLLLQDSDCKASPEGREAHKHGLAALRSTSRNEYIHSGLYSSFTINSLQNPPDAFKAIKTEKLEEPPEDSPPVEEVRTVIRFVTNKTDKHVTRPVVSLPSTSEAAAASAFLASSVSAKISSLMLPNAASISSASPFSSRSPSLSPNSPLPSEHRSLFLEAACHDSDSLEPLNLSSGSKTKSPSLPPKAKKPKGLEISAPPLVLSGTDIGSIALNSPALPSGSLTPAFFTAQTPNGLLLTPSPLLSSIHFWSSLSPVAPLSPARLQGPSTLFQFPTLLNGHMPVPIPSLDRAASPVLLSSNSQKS
In short: as §1

FEV = molecular target: T7, FEV (Homo sapiens, UniProt Q99581 1-238); details: protein: recombinant; tags: N-terminal GST; dsDNA, one strand shown
T7 sequence: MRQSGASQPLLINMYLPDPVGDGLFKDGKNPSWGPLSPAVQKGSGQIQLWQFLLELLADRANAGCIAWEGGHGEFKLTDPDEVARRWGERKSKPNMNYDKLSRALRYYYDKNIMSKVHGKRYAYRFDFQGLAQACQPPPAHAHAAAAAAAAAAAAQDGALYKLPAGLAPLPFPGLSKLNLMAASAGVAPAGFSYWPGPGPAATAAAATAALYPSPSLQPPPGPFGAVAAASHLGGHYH
In short: as §1

ETV5 = ETV5 (Homo sapiens, UniProt P41161 1-510); details: protein: recombinant; tags: N-terminal GST; dsDNA, one strand shown
In short: as §1

HSF1 = HSF1 (Homo sapiens, UniProt Q00613 1-529); details: protein: recombinant; tags: N-terminal GST; chain copies: 3; dsDNA, one strand shown
In short: as §1

SPIC = molecular target: T8, SPIC (Homo sapiens, UniProt Q8N5J4 1-248); details: protein: recombinant; tags: N-terminal GST; dsDNA, one strand shown
T8 sequence: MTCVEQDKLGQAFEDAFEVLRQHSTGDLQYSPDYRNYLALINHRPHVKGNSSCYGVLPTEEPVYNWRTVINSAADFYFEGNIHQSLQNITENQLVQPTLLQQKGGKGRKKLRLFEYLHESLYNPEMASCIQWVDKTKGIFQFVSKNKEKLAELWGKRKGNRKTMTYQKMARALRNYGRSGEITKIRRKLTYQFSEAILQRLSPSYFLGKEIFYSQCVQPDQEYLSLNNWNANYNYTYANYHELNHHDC
In short: as §1

ELF4 = ELF4 (Homo sapiens, UniProt Q99607 1-663); details: protein: recombinant; tags: N-terminal GST; dsDNA, one strand shown
In short: as §1

ELK4 = molecular target: T9, ELK4 (Homo sapiens, UniProt P28324-2 1-405); details: protein: recombinant; tags: N-terminal GST; dsDNA, one strand shown
T9 sequence: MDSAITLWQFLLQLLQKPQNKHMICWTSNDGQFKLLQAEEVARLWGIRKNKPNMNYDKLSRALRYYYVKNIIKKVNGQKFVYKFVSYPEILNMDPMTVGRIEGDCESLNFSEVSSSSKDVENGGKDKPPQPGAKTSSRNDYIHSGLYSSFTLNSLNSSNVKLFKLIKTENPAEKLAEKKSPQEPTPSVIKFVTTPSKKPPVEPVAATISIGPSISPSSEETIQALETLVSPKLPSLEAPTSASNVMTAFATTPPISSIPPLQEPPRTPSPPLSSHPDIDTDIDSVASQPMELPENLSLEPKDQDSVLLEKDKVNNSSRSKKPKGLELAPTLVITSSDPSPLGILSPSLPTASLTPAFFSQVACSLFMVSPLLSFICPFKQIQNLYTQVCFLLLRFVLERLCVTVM
In short: as §1

ETV2 = molecular target: T10, ETV2 (Homo sapiens, UniProt O00321 1-342); details: protein: recombinant; tags: N-terminal GST; dsDNA, one strand shown
T10 sequence: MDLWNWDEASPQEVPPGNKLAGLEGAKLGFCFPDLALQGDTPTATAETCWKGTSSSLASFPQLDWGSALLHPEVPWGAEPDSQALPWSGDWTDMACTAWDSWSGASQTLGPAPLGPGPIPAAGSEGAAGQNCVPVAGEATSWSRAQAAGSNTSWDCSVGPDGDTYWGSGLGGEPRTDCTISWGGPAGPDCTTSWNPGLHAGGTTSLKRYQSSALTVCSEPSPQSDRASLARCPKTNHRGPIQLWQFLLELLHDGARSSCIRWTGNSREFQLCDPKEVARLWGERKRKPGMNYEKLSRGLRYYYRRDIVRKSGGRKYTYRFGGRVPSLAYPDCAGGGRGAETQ
In short: as §1

ELF3 = molecular target: T11, ELF3 (Homo sapiens, UniProt P78545 1-371); details: protein: recombinant; tags: N-terminal GST; dsDNA, one strand shown
T11 sequence: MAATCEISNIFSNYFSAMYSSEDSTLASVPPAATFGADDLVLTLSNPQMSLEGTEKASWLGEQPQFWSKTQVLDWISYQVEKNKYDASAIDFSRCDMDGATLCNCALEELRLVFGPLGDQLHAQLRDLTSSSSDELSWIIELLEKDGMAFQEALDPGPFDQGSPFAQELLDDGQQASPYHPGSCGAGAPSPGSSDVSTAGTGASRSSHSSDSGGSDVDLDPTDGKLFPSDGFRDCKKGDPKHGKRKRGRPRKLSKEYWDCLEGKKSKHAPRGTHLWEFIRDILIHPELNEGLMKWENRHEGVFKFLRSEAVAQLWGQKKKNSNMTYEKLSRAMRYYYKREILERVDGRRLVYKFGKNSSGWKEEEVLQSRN
In short: as §1

CRX = CRX (Homo sapiens, UniProt O43186 1-299); details: protein: recombinant; tags: N-terminal GST; dsDNA, one strand shown
In short: as §1

ETV1 = ETV1 (Homo sapiens, UniProt P50549 1-477); details: protein: recombinant; tags: N-terminal GST; dsDNA, one strand shown
In short: as §1

ETV5, sequence (P41161 whole entry): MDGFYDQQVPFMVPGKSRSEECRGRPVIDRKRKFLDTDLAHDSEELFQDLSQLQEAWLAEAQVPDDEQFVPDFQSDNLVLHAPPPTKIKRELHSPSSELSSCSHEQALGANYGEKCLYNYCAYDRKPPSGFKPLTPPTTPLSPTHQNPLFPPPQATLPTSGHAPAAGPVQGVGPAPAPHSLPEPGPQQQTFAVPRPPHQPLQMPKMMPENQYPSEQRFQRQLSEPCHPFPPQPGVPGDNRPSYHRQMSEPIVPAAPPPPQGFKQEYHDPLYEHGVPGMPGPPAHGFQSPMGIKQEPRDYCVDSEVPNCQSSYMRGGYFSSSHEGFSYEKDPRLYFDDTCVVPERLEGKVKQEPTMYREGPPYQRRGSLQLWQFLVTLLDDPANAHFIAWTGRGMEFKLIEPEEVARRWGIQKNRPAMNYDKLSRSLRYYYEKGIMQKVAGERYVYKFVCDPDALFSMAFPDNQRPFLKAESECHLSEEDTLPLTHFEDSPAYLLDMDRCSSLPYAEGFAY
ELF4, sequence (Q99607 whole entry): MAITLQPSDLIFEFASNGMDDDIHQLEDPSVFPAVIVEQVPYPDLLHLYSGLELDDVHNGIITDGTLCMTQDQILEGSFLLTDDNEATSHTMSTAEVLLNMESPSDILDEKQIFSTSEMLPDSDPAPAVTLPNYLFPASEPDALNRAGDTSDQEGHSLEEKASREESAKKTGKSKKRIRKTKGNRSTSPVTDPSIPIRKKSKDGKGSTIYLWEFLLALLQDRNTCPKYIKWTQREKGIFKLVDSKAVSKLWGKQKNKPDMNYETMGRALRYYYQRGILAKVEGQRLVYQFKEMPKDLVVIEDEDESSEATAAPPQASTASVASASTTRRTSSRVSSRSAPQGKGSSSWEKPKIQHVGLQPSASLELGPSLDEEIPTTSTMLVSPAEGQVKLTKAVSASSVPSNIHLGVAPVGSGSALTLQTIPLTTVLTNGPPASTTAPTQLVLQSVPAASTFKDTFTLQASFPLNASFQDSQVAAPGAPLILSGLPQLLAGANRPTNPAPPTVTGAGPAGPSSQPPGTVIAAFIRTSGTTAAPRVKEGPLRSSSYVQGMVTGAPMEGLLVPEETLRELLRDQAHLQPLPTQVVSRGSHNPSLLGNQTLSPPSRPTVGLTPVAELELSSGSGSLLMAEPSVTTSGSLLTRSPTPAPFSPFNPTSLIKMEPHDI
SPIB, sequence (Q01892 whole entry): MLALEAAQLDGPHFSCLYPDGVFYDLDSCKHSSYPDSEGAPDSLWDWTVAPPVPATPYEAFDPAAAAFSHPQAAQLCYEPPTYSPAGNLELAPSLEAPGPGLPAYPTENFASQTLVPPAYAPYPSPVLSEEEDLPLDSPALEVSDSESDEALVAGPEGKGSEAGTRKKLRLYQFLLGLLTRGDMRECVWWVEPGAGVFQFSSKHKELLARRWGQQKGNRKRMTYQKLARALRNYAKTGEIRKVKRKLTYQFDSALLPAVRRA
HSF1, sequence (Q00613 whole entry): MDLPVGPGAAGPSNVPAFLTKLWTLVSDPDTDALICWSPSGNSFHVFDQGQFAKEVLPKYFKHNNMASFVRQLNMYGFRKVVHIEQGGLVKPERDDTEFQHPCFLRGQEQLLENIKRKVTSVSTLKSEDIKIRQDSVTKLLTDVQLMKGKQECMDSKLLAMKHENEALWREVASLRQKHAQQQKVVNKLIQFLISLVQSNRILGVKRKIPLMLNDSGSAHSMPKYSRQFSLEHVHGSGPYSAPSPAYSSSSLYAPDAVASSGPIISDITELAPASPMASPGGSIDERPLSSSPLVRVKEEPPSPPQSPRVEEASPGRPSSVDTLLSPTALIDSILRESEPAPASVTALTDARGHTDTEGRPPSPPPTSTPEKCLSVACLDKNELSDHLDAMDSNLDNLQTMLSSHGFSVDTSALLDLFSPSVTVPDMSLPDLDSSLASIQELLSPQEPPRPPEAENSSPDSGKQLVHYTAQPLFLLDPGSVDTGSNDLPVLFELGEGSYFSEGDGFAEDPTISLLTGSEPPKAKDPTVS
CRX, sequence (O43186 whole entry): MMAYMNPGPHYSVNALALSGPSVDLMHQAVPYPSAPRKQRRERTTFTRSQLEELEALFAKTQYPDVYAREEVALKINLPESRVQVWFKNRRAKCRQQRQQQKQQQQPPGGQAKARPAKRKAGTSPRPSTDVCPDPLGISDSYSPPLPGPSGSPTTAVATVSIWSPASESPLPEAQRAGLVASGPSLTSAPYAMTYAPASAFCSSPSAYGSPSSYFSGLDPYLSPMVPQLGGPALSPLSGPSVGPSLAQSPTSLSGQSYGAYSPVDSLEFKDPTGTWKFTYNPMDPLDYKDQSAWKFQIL
ELF1, sequence (P32519 whole entry): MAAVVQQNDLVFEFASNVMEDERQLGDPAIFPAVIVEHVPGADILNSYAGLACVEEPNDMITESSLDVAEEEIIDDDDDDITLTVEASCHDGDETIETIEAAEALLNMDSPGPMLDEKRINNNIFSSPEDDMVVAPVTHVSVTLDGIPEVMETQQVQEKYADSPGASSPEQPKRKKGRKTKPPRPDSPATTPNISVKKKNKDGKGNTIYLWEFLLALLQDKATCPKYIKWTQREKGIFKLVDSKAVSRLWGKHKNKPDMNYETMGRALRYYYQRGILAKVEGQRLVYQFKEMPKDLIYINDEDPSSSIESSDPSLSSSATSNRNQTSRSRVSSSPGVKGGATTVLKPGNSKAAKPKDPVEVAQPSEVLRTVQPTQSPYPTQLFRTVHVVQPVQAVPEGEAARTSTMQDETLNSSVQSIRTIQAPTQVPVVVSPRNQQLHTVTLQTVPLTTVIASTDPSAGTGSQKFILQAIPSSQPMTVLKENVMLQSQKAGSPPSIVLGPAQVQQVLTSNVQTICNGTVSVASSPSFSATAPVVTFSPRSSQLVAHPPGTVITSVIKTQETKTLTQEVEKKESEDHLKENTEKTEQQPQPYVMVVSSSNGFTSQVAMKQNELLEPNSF
ETV1, sequence (P50549 whole entry): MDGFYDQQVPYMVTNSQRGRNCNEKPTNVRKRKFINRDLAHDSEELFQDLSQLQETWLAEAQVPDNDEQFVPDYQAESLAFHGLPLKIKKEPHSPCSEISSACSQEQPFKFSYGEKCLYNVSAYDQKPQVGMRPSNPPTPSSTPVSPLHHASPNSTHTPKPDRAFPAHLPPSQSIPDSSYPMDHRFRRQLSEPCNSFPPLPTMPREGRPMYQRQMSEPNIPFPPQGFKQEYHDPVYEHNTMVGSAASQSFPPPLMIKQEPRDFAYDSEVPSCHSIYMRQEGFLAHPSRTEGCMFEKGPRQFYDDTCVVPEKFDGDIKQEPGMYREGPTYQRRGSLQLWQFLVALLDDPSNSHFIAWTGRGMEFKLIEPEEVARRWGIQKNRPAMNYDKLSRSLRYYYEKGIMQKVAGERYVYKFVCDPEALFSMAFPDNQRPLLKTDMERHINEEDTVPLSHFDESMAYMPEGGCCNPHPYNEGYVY

For TCTCAC, the binding signal (FLI1) was 1.45 fold enrichment (6-mer frequency, TF over GST control), the binding signal (ELK1) was 1.45 fold enrichment (6-mer frequency, TF over GST control) and the binding signal (GABPA) was 1.43 fold enrichment (6-mer frequency, TF over GST control). For the same sequence, the binding signal (ERG) was 1.41 fold enrichment (6-mer frequency, TF over GST control), the binding signal (ELF1) was 1.39 fold enrichment (6-mer frequency, TF over GST control) and the binding signal (EHF) was 1.39 fold enrichment (6-mer frequency, TF over GST control). For the same sequence, the binding signal (SPI1) was 1.36 fold enrichment (6-mer frequency, TF over GST control), the binding signal (SPIB) was 1.48 fold enrichment (6-mer frequency, TF over GST control) and the binding signal (ELK3) was 1.58 fold enrichment (6-mer frequency, TF over GST control). The binding signal (FEV) was 1.47 fold enrichment (6-mer frequency, TF over GST control), the binding signal (ETV5) was 1.34 fold enrichment (6-mer frequency, TF over GST control) and the binding signal (HSF1) was 1.3 fold enrichment (6-mer frequency, TF over GST control). For the same sequence, the binding signal (SPIC) was 1.55 fold enrichment (6-mer frequency, TF over GST control), the binding signal (ELF4) was 1.37 fold enrichment (6-mer frequency, TF over GST control) and the binding signal (ELK4) was 1.35 fold enrichment (6-mer frequency, TF over GST control). For the same sequence, the binding signal (ETV2) was 1.18 fold enrichment (6-mer frequency, TF over GST control), the binding signal (ELF3) was 1.42 fold enrichment (6-mer frequency, TF over GST control) and the binding signal (CRX) was 1.33 fold enrichment (6-mer frequency, TF over GST control). For the same sequence, the binding signal (ETV1) was 1.3 fold enrichment (6-mer frequency, TF over GST control).

Reference: publication PMC7862700, “An all-to-all approach to the identification of sequence-specific readers for epigenetic DNA modifications on cytosine”
